The panel holds about 83,000 compounds, 20% with a hit somewhere; the sample as a whole holds those more often.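 96-well plates, one dose, 48 hours. Percent growth reported; active if below 10.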 A number with no mark means an inactive call. Activity calls are given as the source filed them.
Test system: K-562 leukemia
Assay: NCI-60 one-dose screen, 48 h (100 = growth as untreated, 0 = no growth, -100 = all killed)
Details: 10 µM unless noted

Compound | growth
Cc1nc2sc(C(=O)Nc3cccc(Cl)c3C)c(N)c2cc1C(=O)/C=C/c1ccccc1 | 10.2%
CN1CCN(Cc2ccc(NC(=O)c3cncc(C#Cc4cnc(N)cc4C#N)c3)cc2C(F)(F)F)CC1 | 15.9%
c1cc(OCCN2CCCC2)ccc1CNc1ccc2nc(CCC3CCCCC3)[nH]c2c1 | -11.7% (active)
CCN(CC)CCOc1ccc2c(-c3ccccc3)c(-c3ccc(OC)cc3)c(=O)oc2c1 | 25%
O=C1/C(=C/c2c[nH]c(=O)[nH]c2=O)SC(=S)N1Cc1ccccc1 | 101%
CCN(CC)CCCNc1cc(OC)c(OC)c2cccnc12 | 66.2%
COc1cc(Cc2cc(OC)c(O)c(OC)c2)cc(OC)c1O | 20.1%
CSc1ccc(N2C(=N)C(=S)N(c3ccc(C)cc3)C2=O)cc1 | 82%
CCOC(=O)/C(=C(/C)NCC(C)C)c1cc(O)c(O)c2c(C)cc(=O)[nH]c12 | 24.5%
C/C(=C(\c1ccc(OCCN2CCCCCC2)cc1)c1ccc(OC(=O)c2ccccc2)cc1)c1ccc(Cl)cc1 | -4.61% (active)
COCCn1cc(-c2csc(-c3c[nH]c4ccc(F)cc34)n2)c2cccnc21 | 8.38% (active)
Cc1ccc2cnc(N)c(C#Cc3cc(C(=O)Nc4ccc(CN5CCN(C)CC5)c(C(F)(F)F)c4)cnc3C)c2c1 | -43% (active)
O=C(NNc1nc2cc(F)ccc2n2c(CN3CCOCC3)ccc12)c1ccccc1 | 5.32% (active)
COc1ccc(-c2nc(SCC(=O)Nc3nc4ccc(C)cc4s3)[nH]c(=O)c2C#N)cc1OC | 94.4%
